PubChem BioAssay AID1611 (NINDS Approved Drug Screening Program, 2009)

assay: inducers of human heat shock response, cell-based, HSE luciferase (AID 1611); settings: human cells, HSE-luciferase heat shock reporter; stronger effect = higher value

In order of falling fold change:
1. Cc1onc(-c2ccccc2)c1C(=O)NC1C(=O)N2[C@@H]1SC(C)(C)[C@@H]2C(=O)O (stereo partly drawn)  1.85
2. CCN(CC)C(C)CN1c2ccccc2Sc2ccccc21 (stereo not drawn)  1.55
3. C[C@@H]1O[C@@H](O[C@H]2[C@H](Oc3cc(O)c4c(c3)O[C@H](c3ccc(O)cc3)CC4=O)O[C@H](CO)[C@@H](O)[C@@H]2O)[C@H](O)[C@H](O)[C@H]1O  1.36
4. CC(C)Oc1ccc2c(=O)cc(-c3ccccc3)oc2c1  1.28
5. CCCOc1ccc2nc(NC(=O)OC)[nH]c2c1  1.26
6. CN(C)c1ccc(C(=C2C=CC(=[N+](C)C)C=C2)c2ccc(N(C)C)cc2)cc1  1.22
7. Nc1cc(-c2ccncc2)c[nH]c1=O  1.16
8. CC[C@]12CCCN3CCc4c(n(c5ccccc45)[C@](O)(C(=O)OC)C1)[C@@H]32  1.14
9. CC(=O)Oc1ccc2c(c1)CCC1C2CC[C@@]2(C)C1CC[C@@H]2OC(C)=O (stereo partly drawn)  1.07
10. COC1=C2C[C@@H](C)C[C@H](OC)[C@H](O)[C@@H](C)/C=C(\C)[C@@H](OC(N)=O)[C@H](OC)/C=C\C=C(/C)C(=O)NC(=CC1=O)C2=O  1.05
11. CO/N=C(/C(=O)NC1C(=O)N2C(C(=O)O)=C(COC(N)=O)CSC12)c1ccco1 (stereo not drawn)  1
12. NCCCCC(N)C(=O)NC(Cc1ccc(O)cc1)C(=O)NC(CCCCN)C(=O)O (stereo not drawn)  0.95
13. CC(=O)Nc1ccccc1  0.93
14. O=C1NS(=O)(=O)c2ccccc21  0.91
15. CN(Cc1cnc2nc(N)nc(N)c2n1)c1ccc(C(=O)N[C@@H](CCC(=O)O)C(=O)O)cc1  0.91
16. CC(CN1c2ccccc2Sc2ccccc21)N(C)C (stereo not drawn)  0.91
17. CC1=CC(=O)c2ccccc2C1=O  0.86
18. COC(=O)C(N)CS (stereo not drawn)  0.85
19. CC(C)NCC(O)COc1ccc(CC(N)=O)cc1 (stereo not drawn)  0.76
20. O=C(OCc1ccccc1)c1ccccc1  0.75
21. CCN1CCCC(OC(=O)C(c2ccccc2)c2ccccc2)C1 (stereo not drawn)  0.74
22. CN1CCc2cccc3c2C1Cc1ccc(O)c(O)c1-3 (stereo not drawn)  0.71
23. COCCc1ccc(OCC(O)CNC(C)C)cc1 (stereo not drawn)  0.6
